Compound activity from PubChem.
Compounds with a hit are over-represented: about 2% of the library has one in this group of screens.
FUS yeast rescue = qHTS for Suppressors of FUS Proteinopathy: Primary screen using FUS-linked yeast assay. S. cerevisiae FUS-expressing, growth rescue, OD600, 24 h. Potency, µM (top dose mostly 76.6 µM), most hits filed as activators. actives 0.24% (n = 390,000). AID 1347120, 2019;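 note: potency is the fitted concentration of half-maximal effect; plate controls were DMSO vehicle for no effect and reference control for full effect; nearly all actives have a fitted effect of over 55% in size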
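Restored growth of FUS-toxic S. cerevisiae, read as 600 nm absorbance after 24 h at 30C in galactose medium (starting OD 0.005). Controls CP55940 and DMSO.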
TDP43 rescue = qHTS of TDP-43 Inhibitors; AID 652104, 2013; TDP-43 expressing yeast growth rescue, BacTiter-Glo, 24 h; Potency, µM (top dose mostly 46.1 µM), for the others: at the highest dose growth rescue (activation), hits mostly activators; actives 1.8% (n = 410,000); note: potency is the fitted concentration of half-maximal effect; % of control where 0% means no effect; nearly all actives have a fitted effect of over 50% in size
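Readout is BacTiter-Glo luminescence of cell growth, so inhibitors register as activators. TDP-43-expressing yeast at OD600=0.02 in galactose medium, after raffinose pregrowth to mid-log, were incubated with compound for 24 hr at 30 deg C.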
Abeta rescue = qHTS for compounds that reverse cellular toxicity of Amyloid beta (A-beta) peptide in yeast: Primary Screen; yeast expressing A-beta42, growth rescue, OD600, 48 h; response scale: 0% DMSO, 100% iron-clioquinol control; actives 0.063% (n = 410,000); AID 1347071, 2019; Potency, µM (series often up to 46.1 µM), actives largely listed as activators; note: potency is the fitted concentration of half-maximal effect; nearly all actives have a fitted effect of over 55% in size
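Yeast growth medium received pinned compounds, then yeast cells expressing toxic A-beta were added; plates incubated at 30 C for 48 hr. Growth read as absorbance at 600 nm, normalized to DMSO and equimolar FeCl3 plus clioquinol controls.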
LDHA inh = qHTS assay for inhibitors of human lactate dehydrogenase; L-lactate dehydrogenase A chain (Homo sapiens), P00338; purified LDHA, NADH/diaphorase-resazurin fluorescence; active compounds read low; activity change, % (values are at about 110 or 230 µM); actives 0.15% (n = 480,000); in the data active = activity change below about -30%; inconclusive = mostly about -25% to -30%;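 note: plate controls were DMSO wells for no effect and wells without enzyme for full effect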
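Remaining NADH was detected by diaphorase (0.133 mg/mL) converting 37 µM resazurin to fluorescent resorufin, read at 0 and 20 minutes. The preceding 5-minute room-temperature reaction used 2 nM LDHA, 0.2 mM sodium pyruvate and 0.06 mM NADH at pH 7.4.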
mIDH1 inhibitor = qHTS for Inhibitors of mutant isocitrate dehydrogenase 1 (IDH1): qHTS; Isocitrate dehydrogenase [NADP] cytoplasmic (Homo sapiens), O75874; IDH1-R132H enzyme, NADPH consumption, diaphorase/resazurin fluorescence; Potency, µM (titrated, usually from 76.6 µM), inactives show at the highest dose activity change, negative = inhibition, usual class: inhibitors; actives 0.093% (n = 390,000); AID 602179, 2012; note: potency is the fitted concentration of half-maximal effect; % is set by controls: 0 for no effect and ±100 for the full control effect; nearly all actives have a fitted effect of over 65% in size
Target sequence (O75874 whole entry R132H, stated change not applied): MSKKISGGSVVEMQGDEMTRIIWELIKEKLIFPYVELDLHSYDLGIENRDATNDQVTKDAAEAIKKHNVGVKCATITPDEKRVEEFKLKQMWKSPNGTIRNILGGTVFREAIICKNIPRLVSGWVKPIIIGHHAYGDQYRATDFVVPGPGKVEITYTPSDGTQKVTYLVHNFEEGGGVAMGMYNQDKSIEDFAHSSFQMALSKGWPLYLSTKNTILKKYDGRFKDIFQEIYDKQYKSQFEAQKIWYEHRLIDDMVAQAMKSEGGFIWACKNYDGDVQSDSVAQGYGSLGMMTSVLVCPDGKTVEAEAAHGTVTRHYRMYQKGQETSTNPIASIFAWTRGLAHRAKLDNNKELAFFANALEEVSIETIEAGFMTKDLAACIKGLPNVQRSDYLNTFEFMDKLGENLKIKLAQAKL
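IDH1-R132H (0.5 ug/mL dispensed) in pH 7.5 Tris buffer was preincubated 30 min with compound, then given a substrate mix of 0.016 mM NADPH and 2 mM alpha-KG for 80 min at room temperature; remaining NADPH was read by diaphorase/resazurin fluorescence.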
aSyn yeast inh = qHTS of alpha-syn Inhibitors; Yeast expressing alpha-synuclein, growth rescue, BacTiter-Glo, 24 h; Potency, µM (doses to about 46.1 µM), without a hit: at the highest dose growth rescue (activation), hits mostly activators; actives 0.14% (n = 370,000); AID 652106, 2013; note: potency is the fitted concentration of half-maximal effect; % of control where 0% means no effect; nearly all actives have a fitted effect of over 65% in size
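Screening used galactose-induced yeast with toxic alpha-synuclein levels, exposed to compound for 24 hr at 30 deg C. Cell growth, read with BacTiter-Glo luminescence, gave the measured signal.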
Resorufin autofl = qHTS for Inhibitors of mutant isocitrate dehydrogenase 1 (IDH1): Cherrypicks Autofluorescence Interference; inhibition of signal, % at 51.2 µM; 750 tested, under 10 active; Resorufin detection reagent fluorescence interference, cell-free; shares compounds with mIDH1 inhibitor; AID 623980, 2012;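 note: 0% = wells with normal resorufin and full inhibition = wells lacking resorufin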
WT IDH1 inh = qHTS for Inhibitors of mutant isocitrate dehydrogenase 1 (IDH1): Cherrypicks in WT IDH1; AID 623995, 2012; Potency, µM (highest dose often 115 µM), for the others: at the highest dose activity change, negative = inhibition, hits mostly inhibitors; WT IDH1 enzyme, NADPH diaphorase/resazurin fluorescence; shares compounds with mIDH1 inhibitor; actives 9% (n = 750);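 note: potency is the fitted concentration of half-maximal effect; 0% = full WT IDH1 enzyme control and full inhibition = no enzyme wells; nearly all actives have a fitted effect of over 55% in size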
Target sequence (O75874 whole entry, looked up): as the sequence (O75874 whole entry R132H, stated change not applied) above, with H132R counted along it
IDH1 R132H conf = qHTS for Inhibitors of mutant isocitrate dehydrogenase 1 (IDH1): Confirmation of Cherrypicks; IDH1 R132H enzyme, NADPH diaphorase/resazurin fluorescence; Potency, µM (series often up to 76.6 µM), for inactives: at the top dose activity change, negative = inhibition, most hits filed as inhibitors; shares compounds with mIDH1 inhibitor; actives 83% (n = 750); AID 624002, 2012; note: potency is the fitted concentration of half-maximal effect; nearly all actives have a fitted effect of over 50% in size
The depositor's hits bear a star; i = inactive; ? = inconclusive; / = no result shown; [ ] = another dose, or the depositor's remark. Unless noted, calls come from the whole dose curve; as a rule, active = well fitted curve in the direction sought with a large enough effect; inconclusive = small, poorly fitted or top-dose-only effect, or another doubt; inactive = no such curve, though single readings can be large; an effect the other way counts as inactive or inconclusive.

SMILES | FUS yeast rescue | TDP43 rescue | Abeta rescue | LDHA inh | mIDH1 inhibitor | aSyn yeast inh | Resorufin autofl | WT IDH1 inh | IDH1 R132H conf
O=c1c2ccccc2nc2n1CCC2 | / | 10% | i | -12 | 16µM* | 3% | 0 | ? | 3%
COc1cc(/C=C2\SC(c3ccccc3)=NC2=O)cc(Cl)c1O | i | -29% | i | 12 | 58µM* | 2% | -4 | 7% | 45µM*
O=C1NC(Cc2ccccc2)C(=O)N1Cc1ccccc1 (stereo not given) | i | 9% | i | -7 | -6% | -4% | / | / | /
Cc1ccc(-c2noc(-c3ccc(N4CCCC4)c([N+](=O)[O-])c3)n2)cc1 | i | -3% | i | -4 | 13% | / | / | / | /
CCOc1ccccc1N(C(=O)c1snc(C(N)=O)c1N)C(C(=O)NCc1ccccc1)c1ccc(O)cc1 (stereo not given) | i | 11% | i | -3 | ? | -1% | -1 | 10% | 13µM*
CC1(C)Oc2ccc3ccc(=O)oc3c2/C(=C/Nc2cccc(O)c2)C1=O | i | 2% | i | -19 | ? | 6% | 5 | 32% | 40µM*
COCCn1c(SCC(=O)c2ccc3c(c2)CCC3)nnc1-c1ccc(Cl)cc1 | / | / | / | 3 | / | / | / | / | /
Cc1ccc(C2C3CSCC=C3C(C#N)=C(N)C2(C#N)C#N)cc1 (stereo not given) | ? | -13% | i | 2 | ? | 14% | 0 | -6% | 40µM*
Cc1[nH]c2ccc(C(=O)N3CCCC3)cc2c1C | i | 4% | i | -8 | 2% | -2% | / | / | /
O=c1c(-c2ccc(O)cc2)coc2cc(O)cc(O)c12 | i | 24% | i | -2 | -3% | 3% | / | / | /
CS(=O)(=O)c1ccc(C(=O)OCc2nnc(-c3ccccc3)o2)cc1[N+](=O)[O-] | i | ? | i | -2 | ? | -16% | -4 | 9% | 25µM*
CCOC(=O)c1c(C)sc2c1OC(N)=C(C#N)C21C(=O)N(Cc2ccccc2F)c2ccccc21 (stereo not given) | / | / | / | -1 | / | / | / | / | /
COc1ccc(-c2coc3cc(OC(C)=O)ccc3c2=S)cc1 | i | ? | i | -6 | 46µM* | -9% | -4 | 8% | ?
c1ccc2sc(NCC3CCCO3)nc2c1 (stereo not given) | i | 3%[0.397 µM] | i | -7 | 2% | -3% | / | / | /
O=C1c2ccccc2-c2n[nH]c(=O)c3ccc(N4CCCCC4)c1c23 | i | -24% | i | -1 | ? | -7% | -4 | ? | 32µM*
CCCn1c(=N)c(S(=O)(=O)c2ccccc2)cc2c(=O)n3ccccc3nc21 | i | -30% | i | -5 | 40µM* | -2% | 4 | 7% | 20µM*
